# PubChem BioAssay
# A number with no mark means an inactive call. Inconclusive results are not listed. Active and inactive are the calls of the source.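 Rule for the calls, unless noted: active = GFP response above 150% of the DMSO control; inconclusive = Fewer than 70 cells counted for a yeast strain; inactive = the rest.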
# Columns and labels:
# [1] = modulators of MEP2-GFP levels in yeast, primary screen, S. cerevisiae, multiplex flow cytometry (AID 1867;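 active = GFP response, as percent of the DMSO control, above the screen-wide mean plus 3 SD, about 139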;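 note: median GFP channel fluorescence of barcode-gated MEP2-GFP cells measured by flow cytometry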); settings: S. cerevisiae MEP2-GFP strain, 3 h, at 10 µM, stronger effect = higher value
# [2] = modulators of AGP1-GFP expression in yeast TOR pathway, primary screen, cell-based, multiplex flow cytometry, S. cerevisiae (AID 1887;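 active = GFP signal above the screen-wide mean plus 3 SD, that is over about 124.5% of the solvent control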;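 note: AGP1-GFP fusion strain of S. cerevisiae within a five-strain barcoded multiplex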); settings: 3 h, at 10 µM, stronger effect = higher value
# [3] = modulators of MEP2-GFP levels in yeast, confirmation, S. cerevisiae, flow cytometry GFP, cherry picks (AID 2272);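 note: ratio of well signal to plate DMSO mean so 100% equals DMSO level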; settings: S. cerevisiae MEP2-GFP strain, 3 h, at 10 µM, stronger effect = higher value
# [4] = AGP1-GFP expression modulators, hit retest, confirmation, cell-based, flow cytometry, S. cerevisiae, cherry picks (AID 2273;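 active = GFP response above 150% of the DMSO level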;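 note: median GFP channel fluorescence over the whole cell population gate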); settings: S. cerevisiae AGP1-GFP strain, 3 h, at 10 µM
smiles,measurement,setting,value
C[C@@H]1O[C@@H](O[C@H]2C[C@@H](O)[C@]3(CO)[C@H]4[C@H](O)C[C@]5(C)[C@@H](C6=CC(=O)OC6)CC[C@]5(O)[C@@H]4CC[C@]3(O)C2)[C@H](O)[C@H](O)[C@H]1O,GFP response vs DMSO,[1],104%
same,"GFP response, % of DMSO",[2],116%
CC(C)(C)NCC(O)c1cc(Cl)c(N)c(Cl)c1 (stereo not given),GFP response vs DMSO,[1],102%
same,"GFP response, % of DMSO",[2],91.4%
O=C(O)CCCc1ccc(N(CCCl)CCCl)cc1,GFP response vs DMSO,[1],103%
same,"GFP response, % of DMSO",[2],97.6%
O=C1NC(=O)N(CCc2ccc(F)cc2)C(=O)/C1=C/c1cccs1,GFP response vs DMSO,[3],94.4%
same,"GFP response, % of DMSO",[4],101%
Nc1ccc2ccc3cccc[n+]3c2c1,GFP response vs DMSO,[3],257% (active)
same,"GFP response, % of DMSO",[4],110%
Cc1ccc(N2C(=O)NC(=O)/C(=C\c3cn(CC(=O)O)c4ccccc34)C2=O)cc1,GFP response vs DMSO,[3],100%
same,"GFP response, % of DMSO",[4],98.9%
N#CC(C#N)=NNc1ccc(-n2ccc(C(F)(F)F)n2)cc1,GFP response vs DMSO,[3],114%
same,"GFP response, % of DMSO",[4],102%
N#CC(C#N)=Cc1ccc(N2CCCC2)cc1,GFP response vs DMSO,[3],112%
same,"GFP response, % of DMSO",[4],109%
O=C1/C(=C\c2ccc(Cl)c(Cl)c2)N2CCC1CC2,GFP response vs DMSO,[3],92.6%
same,"GFP response, % of DMSO",[4],95.5%
Nc1ccc(N=Nc2ccccc2)cc1,GFP response vs DMSO,[3],103%
same,"GFP response, % of DMSO",[4],93.4%
CN1C(=O)C(=Cc2ccc(Sc3ccccc3)o2)C(=O)N(C)C1=S,GFP response vs DMSO,[3],106%
same,"GFP response, % of DMSO",[4],99.3%
CCNC(=O)[C@H]1O[C@@H](n2cnc3c(N)ncnc32)[C@H](O)[C@@H]1O,GFP response vs DMSO,[1],115%
same,"GFP response, % of DMSO",[2],91.5%
CC(C)[C@@]1(NC(=O)[C@@H]2C[C@@H]3c4cccc5[nH]cc(c45)C[C@H]3N(C)C2)O[C@@]2(O)[C@@H]3CCCN3C(=O)[C@H](Cc3ccccc3)N2C1=O,GFP response vs DMSO,[1],132%
Cc1cccn2c(NCC3CCCO3)c(C(C)C)nc12 (stereo not given),GFP response vs DMSO,[3],104%
same,"GFP response, % of DMSO",[4],105%
CCOC(=O)C(C)Oc1cc(C)cc2oc(=O)c3c(c12)CCCC3 (stereo not given),GFP response vs DMSO,[1],116%
CN1C(=O)NC(=O)/C(=C\C=C\c2ccccc2[N+](=O)[O-])C1=O,GFP response vs DMSO,[3],105%
same,"GFP response, % of DMSO",[4],108%
COc1ccc(N2C(=O)/C(=C/c3ccco3)C(=O)NC2=S)cc1,GFP response vs DMSO,[3],100%
same,"GFP response, % of DMSO",[4],100%
O=C(O)c1[nH]c(=O)[nH]c(=O)c1F,GFP response vs DMSO,[3],101%
same,"GFP response, % of DMSO",[4],102%
CCN1C(=O)NC(=O)/C(=C\c2cn(CC(=O)N3CCCC3)c3ccccc23)C1=O,GFP response vs DMSO,[3],106%
same,"GFP response, % of DMSO",[4],102%
O=[N+]([O-])c1ccc(N2CCNCC2)cc1Sc1ccccn1,GFP response vs DMSO,[3],97.8%
same,"GFP response, % of DMSO",[4],97.2%
O=c1[nH]c(=O)n(Cc2ccc(F)cc2)c(O)c1C=NCCN1CCCCC1,GFP response vs DMSO,[3],101%
same,"GFP response, % of DMSO",[4],102%
Cc1cc(C=C2C(=O)N(C)C(=S)N(C)C2=O)c(C)n1-c1ccncc1,GFP response vs DMSO,[3],113%
same,"GFP response, % of DMSO",[4],100%
O=C1NC(=O)N(Cc2ccco2)C(=O)/C1=C\c1ccc(-c2ccc(F)cc2)o1,GFP response vs DMSO,[3],99.3%
same,"GFP response, % of DMSO",[4],100%
CCN1CC2(COC(=O)c3ccccc3N)CCC(OC)C34C5CC6C(OC)CC(O)(C5C6OC)C(O)(C(OC)C23)C14 (stereo not given),GFP response vs DMSO,[1],120%
Fc1ccc(C(OCCN2CCCC2)c2ccc(Br)cc2)cc1 (stereo not given),GFP response vs DMSO,[1],98.5%
CCOC(=O)C1=C(C)OC(N)=C(C(=O)OCC)[C@@]12C(=O)N(CC(N)=O)c1ccccc12,GFP response vs DMSO,[1],120%
O=C1C=Cc2ccccc2C1=O,GFP response vs DMSO,[1],116%
CCN(CC)c1ccc(/C=C/[N+](=O)[O-])cc1,GFP response vs DMSO,[3],108%
same,"GFP response, % of DMSO",[4],96.7%
O=C1NC(=S)NC(=O)C1=Cc1ccc2c(c1)CCN2CCCCl,GFP response vs DMSO,[3],103%
same,"GFP response, % of DMSO",[4],87.8%
CCOC(=O)c1cncn1C(C)c1ccccc1 (stereo not given),"GFP response, % of DMSO",[2],95%
O=c1[nH]c(=S)n(-c2ccccc2)c(O)c1/C=N/N1CCOCC1,GFP response vs DMSO,[3],99%
same,"GFP response, % of DMSO",[4],99.8%
O=C(O)c1nn(Cc2ccc(Cl)cc2Cl)c2ccccc12,GFP response vs DMSO,[3],100%
same,"GFP response, % of DMSO",[4],99.2%
O=C1NC(=O)N(c2ccccc2)C(=O)/C1=C/c1ccc(Sc2ccccc2)o1,GFP response vs DMSO,[3],108%
same,"GFP response, % of DMSO",[4],91.7%
Cc1ccc(/C=C2\C(=O)NC(=O)N(CC3CCCO3)C2=O)s1 (stereo not given),GFP response vs DMSO,[3],92%
same,"GFP response, % of DMSO",[4],92.1%
COc1cc(/C=C/C(=O)c2c(O)n(CCc3ccccc3)c(=O)[nH]c2=O)ccc1O,GFP response vs DMSO,[3],98.8%
same,"GFP response, % of DMSO",[4],102%
CN1CCN(c2ccc([N+](=O)[O-])c(Sc3ccccn3)c2)CC1,GFP response vs DMSO,[3],105%
same,"GFP response, % of DMSO",[4],98%
CC12CN3CC(C)(CN(C1)C3c1cccnc1)C2=O (stereo not given),GFP response vs DMSO,[1],117%
CCN(CC)c1ccc(C=C2C(=O)NC(=S)NC2=O)cc1,GFP response vs DMSO,[3],95.2%
same,"GFP response, % of DMSO",[4],100%
O=C1NC(=O)C(=Cc2ccc(Sc3ccccc3)o2)C(=O)N1,GFP response vs DMSO,[3],92%
same,"GFP response, % of DMSO",[4],83.6%
